p53 reactivation: re-activators of mutant p53 | actives 0.063% (n = 320,000) | AID 504706 | H1299 p53-A138V BP100-luciferase reporter, luminescence, 24 h | Potency, µM (series often up to 92.2 µM), usual class: activators; note: nearly all actives have a fitted effect of over 45% in size
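p53-null H1299 cells stably carrying temperature-sensitive p53-A138V and a BP100-luciferase reporter were pinned with compounds (4-point, 1:5 series) and held 24 hrs at 37 deg C. Luminescence was read 10 min after detection reagent.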
gsp antagonist: antagonizes gsp, the McCune-Albright syndrome mutation | gsp-mutant cells, cAMP HTRF, 30 min | Potency, µM (top dose mostly 76.9 µM), hits mostly inhibitors | actives 0.4% (n = 340,000) | AID 624288; calls by dose curve; cell line not stated here;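 note: intracellular cAMP measured with PDE inhibitor Ro 20-1724 present during compound exposure; nearly all actives have a fitted effect of over 65% in size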
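HTRF cAMP measurement after 30 min RT detection following 30 min, 37C compound treatment alongside […] (added as 300 uM solution) in G418-selected cells seeded at 2000/well and grown 16–24 h.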
gsp agonist: activates gsp, the McCune-Albright syndrome mutation | AID 624287 | Potency, µM (doses to about 76.9 µM), hits mostly activators | actives 0.13% (n = 340,000) | gsp mutant cells, cAMP HTRF, 30 min; active = well fitted activation curve with a large enough effect; inconclusive = small, poorly fitted or top-dose-only effect, or another doubt; inactive = no such curve, though single readings can be large or run the other way; cell line not stated here;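 note: phosphodiesterase inhibitor Ro 20-1724 added with compounds to block cAMP breakdown; nearly all actives have a fitted effect of over 60% in size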
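Cells in DMEM/10% FBS with G418 were pretreated with compounds in DMSO plus […] (300 uM stock) for 30 min at 37C. cAMP was measured by HTRF (cAMP-d2 plus anti-cAMP antibody-K) after 30 min at room temperature.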
Tb PFK block: T. brucei PFK enzyme inhibition. T. brucei PFK, ADP-Glo luminescence. Potency, µM (titrated, usually from 57.5 µM), actives largely listed as inhibitors. actives 0.17% (n = 330,000); note: nearly all actives have a fitted effect of over 60% in size
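PFK 1.25 nM, F6P 0.5 mM, ATP 0.1 mM, 0.1 M TEA pH 8.0, 5 mM MgCl2, 0.01% Tween20, 0.1% BSA; 45 min RT. ADP-Glo readout. qHTS titration up to 57 uM; curves fitted, compounds curve-classed.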
RXFP1 agonist: activates the human relaxin receptor RXFP1 | Q9HBX9 | HEK293T-RXFP1 cAMP TR-FRET, 30 min; response scale: percent of porcine relaxin response, buffer zero | Potency, µM (highest dose often 57.5 µM), most hits filed as activators | actives 0.3% (n = 370,000); note: nearly all actives have a fitted effect of over 60% in size
Target sequence (Q9HBX9 whole entry, looked up): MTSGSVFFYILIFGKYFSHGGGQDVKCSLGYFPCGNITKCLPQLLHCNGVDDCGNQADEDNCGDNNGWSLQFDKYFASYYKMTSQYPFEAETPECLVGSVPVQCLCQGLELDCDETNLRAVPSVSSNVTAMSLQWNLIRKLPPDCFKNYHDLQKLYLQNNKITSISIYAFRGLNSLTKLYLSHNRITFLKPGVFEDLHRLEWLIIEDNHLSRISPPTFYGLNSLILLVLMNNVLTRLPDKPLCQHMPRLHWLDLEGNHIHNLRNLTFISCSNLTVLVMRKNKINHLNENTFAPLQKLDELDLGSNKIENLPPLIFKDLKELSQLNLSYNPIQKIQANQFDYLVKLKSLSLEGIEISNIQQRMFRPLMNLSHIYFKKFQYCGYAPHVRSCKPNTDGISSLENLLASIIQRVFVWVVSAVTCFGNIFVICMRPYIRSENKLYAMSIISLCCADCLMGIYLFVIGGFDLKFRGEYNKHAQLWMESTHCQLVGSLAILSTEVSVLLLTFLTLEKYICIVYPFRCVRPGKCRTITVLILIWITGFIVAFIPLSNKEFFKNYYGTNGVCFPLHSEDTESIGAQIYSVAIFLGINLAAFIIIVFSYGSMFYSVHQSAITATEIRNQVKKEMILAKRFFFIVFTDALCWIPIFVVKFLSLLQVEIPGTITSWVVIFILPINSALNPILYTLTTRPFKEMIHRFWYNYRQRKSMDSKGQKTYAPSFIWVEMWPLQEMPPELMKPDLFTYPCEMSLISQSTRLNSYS
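HEK293T cells stably expressing RXFP1 were pretreated with the PDE4 inhibitor Ro 20174, exposed to compounds for 30 min at 37C, lysed, and cAMP was read by TR-FRET. Data normalized to buffer (basal) and 29 nM porcine relaxin (100%).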
RXFP1 antagonist: blocks the human relaxin receptor RXFP1. AID 1259400. activity change, negative = inhibition, % at 57.5 µM. actives 0.59% (n = 350,000). HEK293-RXFP1, relaxin-stimulated cAMP HTRF, 30 min; active compounds read low;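 active = activity change of -60% or lower, but not beyond a set lower limit; inconclusive = change between -60% and -40%, or beyond the set limit; inactive = change above -40%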
Each line names hits and unclear results; the compound was inactive in the other large screens. The list is not random: actives were taken first. Their share in the collection is about 1.1%. Unless noted, calls come from the whole dose curve; as a rule, active = well fitted curve in the direction sought with a large enough effect; inconclusive = small, poorly fitted or top-dose-only effect, or another doubt; inactive = no such curve, though single readings can be large; an effect the other way counts as inactive or inconclusive.

Cc1ccccc1CSc1nnc(C)c(=O)[nH]1	none (no result: RXFP1 antagonist)
N#CC(C#N)=Cc1cccn1-c1ccc(C(=O)O)cc1	Tb PFK block inconclusive
O=C(NC1=C(Nc2ccc(Cl)cc2)C(=O)c2ccccc2C1=O)c1ccccc1	p53 reactivation inconclusive
CCOc1ccc(-c2csc(NC(=O)CSC3=NC(=O)CN3C(C)=O)n2)c2ccccc12	none
CC/C(=C\C(=O)c1ccncc1)Nc1ccc(Br)cc1	none
O=C(Nc1nc2cc3c(cc2s1)OCCO3)C1CCCCC1	p53 reactivation inconclusive, gsp agonist inconclusive, RXFP1 antagonist -68
CCCCc1nc2cc(C(=O)NCc3nccn3CC)ccc2o1	none
CCOC(=O)c1cccc(NC(=O)c2cc3sccc3n2Cc2ccc(Cl)cc2)c1	none (no result: p53 reactivation, gsp antagonist, gsp agonist, Tb PFK block, RXFP1 antagonist)
COc1ccc(CCNS(=O)(=O)c2cc3c4c(c2)C(C)C(=O)N4CCC3)cc1OC (stereo unspecified)	RXFP1 antagonist -91.9
Cc1[nH]c2ccccc2c1NC(=O)CN1CCN(c2cccc(C(F)(F)F)c2)CC1	gsp antagonist 50µM (no result: p53 reactivation, Tb PFK block)
CCOc1ccc(N2CC(NC(=O)c3ccc(Cl)cc3)CC2=O)cc1 (stereo unspecified)	none (no result: p53 reactivation, gsp antagonist, gsp agonist, Tb PFK block)
CCCCN(CC)CCCNC(=O)c1ccc2c(c1)N(Cc1ccc(C)cc1)C(=O)c1ccccc1S2	RXFP1 antagonist -66 (no result: p53 reactivation, gsp antagonist, gsp agonist, Tb PFK block)
CN(Cc1cnn(-c2ccccc2)c1)C(=O)c1cccc(S(=O)(=O)Nc2ccccc2F)c1	none (no result: p53 reactivation, gsp antagonist, Tb PFK block, RXFP1 agonist)
COc1cc(/C=N/NC(=O)c2ccccn2)ccc1OC(=O)c1ccc(Br)cc1	none
CC(C)CCN1CCC(N)=NC1=O	none
Oc1ccc(Cl)cc1C1=NNC(c2ccc(Cl)cc2)C1 (stereo unspecified)	p53 reactivation 28.2µM
Clc1ccc(C(c2ccccc2Cl)C(Cl)Cl)cc1 (stereo unspecified)	RXFP1 antagonist -74 (no result: gsp agonist)
O=C(Nc1nc(-c2cc(F)ccc2F)cs1)c1cccc(N2C(=O)CCC2=O)c1	gsp antagonist 40µM
CCc1ccc(OC(C)C(=O)N2CCC(c3nc4ccccc4o3)CC2)cc1 (stereo unspecified)	RXFP1 antagonist inconclusive (no result: p53 reactivation, gsp antagonist, gsp agonist, Tb PFK block)
COCCn1c(=S)[nH]c2cc(C(=O)N3CCc4ccccc4C3)ccc2c1=O	RXFP1 antagonist -66
O=C(COC(=O)C1=COCCO1)Nc1c(F)cccc1F	none
COc1ccc(OC)c(C2C(C(=O)c3ccc(C)o3)=C(O)C(=O)N2c2cc(C)on2)c1 (stereo unspecified)	gsp agonist inconclusive, RXFP1 agonist inconclusive
O=C(CSc1ccc(-c2ccco2)nn1)NCc1ccccc1Cl	gsp agonist 11µM (no result: RXFP1 antagonist)
COc1ccccc1CCNC(=O)CCc1c(C)c2cc3c(C)c(C)oc3cc2oc1=O	none (no result: p53 reactivation, gsp antagonist, gsp agonist, Tb PFK block)
CC(=O)N1CC(=O)N=C1SCC(=O)Nc1nc(C)c(-c2ccccc2)s1	gsp antagonist inconclusive, RXFP1 antagonist -110
Cc1ccc(C(OCC(O)CNC(C)c2ccccc2)c2ccccc2)cc1 (stereo unspecified)	RXFP1 antagonist -70
CCCCS(=O)(=O)c1oc(-c2cccs2)nc1S(=O)(=O)c1ccc(F)cc1	RXFP1 antagonist -76 (no result: p53 reactivation, gsp antagonist, gsp agonist, Tb PFK block)
O=C(NC1CCCCC1)c1ccc(CNc2nc(=S)[nH]c3ccccc23)cc1	p53 reactivation inconclusive, RXFP1 antagonist -80.8
O=C1/C(=C/c2ccncc2)Oc2cc(OS(=O)(=O)c3ccccc3)ccc21	RXFP1 antagonist -82
CN(c1ccccc1)S(=O)(=O)c1cccc(NC(=O)COc2cccc([N+](=O)[O-])c2)c1	gsp antagonist inconclusive
c1ccc(-c2noc(-c3ccccc3-c3ccccc3)n2)cc1	gsp agonist inconclusive
Clc1cccc(CN2CCc3c([nH]c4ccccc34)C2)c1	RXFP1 antagonist -64
O=C(CCN1C(=O)/C(=C/c2ccccc2F)SC1=S)Nc1cccnc1	gsp antagonist inconclusive (no result: p53 reactivation)
COc1ccc(CCn2c(=N)c(C(=O)NCC3CCCO3)cc3c(=O)n4cccc(C)c4nc32)cc1 (stereo unspecified)	gsp agonist inconclusive, RXFP1 agonist 17.8µM
CC(=O)c1cccc(NS(=O)(=O)c2ccc(N/C=C\C(=O)c3ccc(C)cc3)cc2)c1	p53 reactivation inconclusive, gsp antagonist inconclusive
Cc1nn(S(=O)(=O)c2cccs2)c(C)c1Sc1ccc([N+](=O)[O-])cc1	gsp antagonist 25µM
COc1cc2cc(CN(CCCN3CCOCC3)Cc3nnnn3Cc3ccccc3)c(=O)[nH]c2cc1OC	gsp antagonist 8.9µM
COCCNC(=O)c1ccc(-n2c(-c3ccccc3)cc3c2CCC(C)C3)cc1 (stereo unspecified)	RXFP1 antagonist -71 (no result: p53 reactivation, gsp antagonist, gsp agonist, Tb PFK block)
Cc1cc(C)c(O)c(-c2n[nH]c3c2C(c2cccc(O)c2)N(Cc2ccco2)C3=O)c1 (stereo unspecified)	RXFP1 antagonist -80
O=C(NNc1c2ccccc2nc2ccccc12)c1ccccc1O	gsp antagonist inconclusive
O=C(N/N=C/c1ccccc1O)C1CC(=O)N(c2ccc(Cl)cc2)C1 (stereo unspecified)	p53 reactivation 32µM
CC1C(=O)N(Cc2ccccc2F)c2ccccc2N1C(=O)c1c(F)cccc1F (stereo unspecified)	gsp antagonist inconclusive
COc1ccc(CCOC(=O)c2ccc(N)c([N+](=O)[O-])c2)cc1	RXFP1 antagonist -66
COc1ccc(Oc2ccc(/C=C/C(=O)c3ccc(O)cc3)cc2[N+](=O)[O-])cc1	RXFP1 antagonist -64
Cc1ccc(S(=O)(=O)NCCC(=O)N2CCN(S(=O)(=O)c3cccc(F)c3)CC2)cc1C	RXFP1 antagonist -67
COc1cc2c(cc1OC)CN(C(=O)CN(C)S(=O)(=O)c1ccc(NC(C)=O)cc1)CC2	none
N#CCCn1nc(-c2ccc(Br)cc2)cc1Nc1ccccc1NC(=O)C(F)(F)F	gsp antagonist 32µM
Cc1cc(C(=O)COC(=O)Cn2cnc3c2c(=O)n(C)c(=O)n3C)c(C)n1C	gsp agonist 4µM, RXFP1 agonist inconclusive
COc1ccc(-c2cc3nc(C)c(CCC(=O)NCc4ccc(F)cc4)c(C)n3n2)c(OC)c1	gsp antagonist inconclusive
Cc1cccnc1NC(=O)c1ccc([N+](=O)[O-])o1	p53 reactivation 11µM
CSc1ccc(CN2CCc3c([nH]c4ccccc34)C2)cc1	none
CC1C(=O)N2CCCc3cc(S(=O)(=O)NCCc4ccccc4)cc1c32 (stereo unspecified)	gsp agonist inconclusive
Cc1ccc(C(=O)C(C)Oc2cccc(NC(=O)c3ccco3)c2)cc1 (stereo unspecified)	none
COc1ccc(-c2csc(/C(C#N)=C\c3ccc(O)c([N+](=O)[O-])c3)n2)cc1OC	none
Cc1cccn2c(=O)c3cc(C(=O)NCc4ccc(F)cc4)c(=N)n(CC4CCCO4)c3nc12 (stereo unspecified)	gsp agonist inconclusive, RXFP1 agonist inconclusive
COc1cc(/C=C2\SC(=S)N(Nc3ncc(C(F)(F)F)cc3Cl)C2=O)ccc1O	RXFP1 antagonist -74
